Source: PubChem (several laboratories)
E coli growth-1: E. coli V3065 growth inhibition, primary screen, counter-screen for AddAB inhibitor project, absorbance, OD600 | 18 h | inhibition, % at 11.9 µM | 330,000 tested, 0.27% active;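 active = inhibition above the campaign's mean inhibition across all tested compounds plus 3 SD, cut at about 9.9% in these data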;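 note: uninfected addAB+ strain grown without phage in ampicillin broth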
phage Ecoli inh: growth loss of phage-infected E. coli, primary screen, RecBCD inhibitor project, absorbance, with phage, HTS | inhibition, % at 11.9 µM | 360,000 tested, 0.26% active; in the data active = inhibition above about 11%
AddAB inh: growth inhibition of E. coli expressing H. pylori AddAB, primary screen, AddAB inhibitor project, absorbance; inhibition, % at 11.9 µM; 330,000 tested, 0.29% active; in the data active = inhibition above about 12%
E coli growth-2: E. coli growth inhibition, primary screen, OD600; OD600 absorbance (test concentration not listed); 330,000 tested, 0.21% active; AID 1053175, 2014; Escherichia coli growth, 23 h; active compounds read low;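 active = OD600 absorbance below the run mean of sample wells minus 3.6 SD, in any replicate, cut at about 0.56 in these data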
Tat export inh: E. coli Tat export inhibitors, primary screen, MC4100, TorA-mCherry reporter, fluorescence, single point; inhibition, % at 10 µM; 340,000 tested, 0.036% active; AID 488895, 2010;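 active = mean replicate inhibition at least 50% and at least half of replicates individually reaching 50%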;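 note: exported cargo escapes ClpAP degradation while cytoplasmic cargo is degraded and loses fluorescence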
AddAB confirm: growth loss of phage-infected E. coli expressing H. pylori AddAB, confirmation, AddAB inhibitor project, absorbance, E. coli V3065, T4 phage, triplicate. shares compounds with AddAB inh. OD; T4 phage with gene 2 nonsense mutations. inhibition, % at 11.9 µM. AID 488942, 2010. 880 tested, 64% active;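 active = mean inhibition above a set limit taken from the earlier primary screen, cut at about 13% in these data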;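 note: higher means less bacterial growth since AddAB block lets phage replicate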
RecBCD counter: growth loss of RecBCD+ E. coli with mutant T4 phage, counter-screen for AddAB inhibitor project, absorbance, V66 E. coli. shares compounds with AddAB inh. OD growth. inhibition, % at 11.9 µM. 880 tested, 73% active;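 active = mean inhibition above the mean of solvent-only control wells plus 3 SD, cut at about 4% in these data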;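 note: optical density read after an 18 h incubation at 37 °C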
bact viab count: bacterial viability inhibition counter-screen, confirmation, counter-screen for AddAB inhibitor project, absorbance | absorbance (AddAB counterscreen) | AID 488956, 2010 | shares compounds with AddAB inh | inhibition, % at 11.9 µM | 880 tested, 35% active; in the data active = inhibition above about 25%
Hits are given with their value; n = inactive; u = inconclusive; x = no result given. Sampled rows, rich in hits. Any-hit rate of the full collection: about 0.5%.

SMILES	E coli growth-1	phage Ecoli inh	AddAB inh	E coli growth-2	Tat export inh	AddAB confirm	RecBCD counter	bact viab count
Nc1c(S(=O)(=O)c2cccc(Cl)c2)c2nc3ccccc3nc2n1/N=C/c1ccc(O)c(O)c1	13	x	15	x	x	13	13	n
O=C(Nc1cccc(NC(=O)c2ccccc2Cl)c1)c1ccc([N+](=O)[O-])o1	11	n	13	x	n	84	5.5	n
COc1ccc2[nH]c(C)c(CCN3C(=O)C4CC=CCC4C3=O)c2c1 (stereo not given)	n	n	n	n	n	x	x	x
CC=C1COC(C(=O)NCc2ccncc2)(C(F)(F)F)C=C1C=C1CCCCC1 (stereo not given)	x	x	x	n	x	x	x	x
CN1CCN(C(=O)/C=C/c2ccccc2)CC1	n	n	n	n	n	x	x	x
Cc1cc(C(=O)N2CCN(c3cc(Cl)ccc3C)CC2)on1	n	n	127	n	n	n	n	n
COc1ccc(C2CC(=O)C=C(c3cccc(OC(F)(F)F)c3)C2)cc1 (stereo not given)	x	x	x	n	x	x	x	x
CC(C)CN(CC(C)C)C1=NC(=Cc2ccco2)C(=O)N1c1ccccc1	x	x	x	n	x	x	x	x
C=CCC(CC(=O)NCCO)C(=O)NC(COC(=O)C(CC=C)CC(=O)OC(C)(C)C)Cc1ccccc1 (stereo not given)	x	x	x	n	x	x	x	x
O=C(NNC(=S)NC(=O)c1ccco1)c1ccc(NC(=O)c2ccccc2)cc1	n	n	n	n	n	x	x	x
Cc1cc2ccccn2c1C(=O)c1ccc([N+](=O)[O-])o1	20	12	40	n	n	95	8.4	40
O=C(CNc1cccc2ccccc12)N/N=C/c1ccc([N+](=O)[O-])o1	n	n	14	x	n	35	n	n
Cc1ccc(OCC(=O)c2c[nH]c3ccccc23)c([N+](=O)[O-])n1	20	n	23	n	n	46	6.8	42
O=[N+]([O-])c1ccc(/C=N/NS(=O)(=O)c2ccc(Cl)cc2)o1	22	n	96	x	n	101	7.7	43
CCOc1ccc2c(c1)C(=NN1C(=O)c3ccccc3C1=O)C(=O)N2	x	x	x	n	x	x	x	x
CCNC(=S)NNC(=O)c1ccccn1	n	n	n	n	n	x	x	x
O=C(Nc1ccc(Cc2ccncc2)cc1)c1cccc([N+](=O)[O-])c1	n	n	n	n	n	x	x	x
CCCCSC(N)=NN=Cc1cc(C)ccc1O	x	x	x	n	x	x	x	x
COc1ccccc1-[n+]1c(C)cc(/C=C2\Sc3ccccc3N2C)cc1C	19	13	23	0.36	n	33	18	30
[N-]=[N+]=NC(CCN1CCC(NC(=O)OCc2ccccc2)CCC1=O)c1ccccc1 (stereo not given)	x	x	x	n	x	x	x	x
N#CC(=Cc1ccc(O)c([N+](=O)[O-])c1)c1nc2ccccc2s1	x	x	x	n	x	x	x	x
COc1ccccc1NC(=O)c1ccc([N+](=O)[O-])o1	24	n	30	0.49	x	98	13	43
COC(=O)c1ccc(NC(=O)Nc2ccccc2F)cc1	n	n	n	n	n	x	x	x
O=C(NCc1nc2ccccc2[nH]1)c1ccc(Cl)c(S(=O)(=O)N2CCCC2)c1	n	n	16	n	n	n	4.0	n
O=C(CCNC(=O)c1ccco1)Nc1cccc(Br)c1	n	n	14	n	n	n	n	n
CC[n+]1c(/C=C/N(C)c2ccccc2)n(-c2ccccc2)c2ccc(-c3nc4ccccc4s3)cc21	35	x	18	0.38	n	52	6.7	n
CCOC(=O)N/N=C\c1ccc([N+](=O)[O-])o1	26	n	31	x	u	98	13	29
Cc1ccc(CC(=O)NN=Cc2ccc3c(c2)OCO3)cc1	x	x	x	n	x	x	x	x
CCn1cc(C(=O)OCC(=O)N(C)Cc2ccccc2)c(=O)c2ccc(C)nc21	95	n	98	x	n	n	n	n
